eIF4H inh: inhibitors of RNA binding by human eIF4H | AID 2012 | 290,000 compounds, 0.94% hits | inhibition, % at 35 µM | Q15056 | eIF4H fluorescence polarization binding assay;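 also: calls also rest on retests at 20 µM and on dose response follow-up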
MLLE-PAM2 inh: inhibitors of microRNA-mediated deadenylation, human PABP1 MLLE binding | GST-MLLE / FITC-PAM2 fluorescence polarization | 360,000 compounds, 0.36% hits | inhibition, % at 20 µM | P11940; in the data active = inhibition above about 35%, passing the limit was not always enough
Target sequence (P11940 whole entry, looked up): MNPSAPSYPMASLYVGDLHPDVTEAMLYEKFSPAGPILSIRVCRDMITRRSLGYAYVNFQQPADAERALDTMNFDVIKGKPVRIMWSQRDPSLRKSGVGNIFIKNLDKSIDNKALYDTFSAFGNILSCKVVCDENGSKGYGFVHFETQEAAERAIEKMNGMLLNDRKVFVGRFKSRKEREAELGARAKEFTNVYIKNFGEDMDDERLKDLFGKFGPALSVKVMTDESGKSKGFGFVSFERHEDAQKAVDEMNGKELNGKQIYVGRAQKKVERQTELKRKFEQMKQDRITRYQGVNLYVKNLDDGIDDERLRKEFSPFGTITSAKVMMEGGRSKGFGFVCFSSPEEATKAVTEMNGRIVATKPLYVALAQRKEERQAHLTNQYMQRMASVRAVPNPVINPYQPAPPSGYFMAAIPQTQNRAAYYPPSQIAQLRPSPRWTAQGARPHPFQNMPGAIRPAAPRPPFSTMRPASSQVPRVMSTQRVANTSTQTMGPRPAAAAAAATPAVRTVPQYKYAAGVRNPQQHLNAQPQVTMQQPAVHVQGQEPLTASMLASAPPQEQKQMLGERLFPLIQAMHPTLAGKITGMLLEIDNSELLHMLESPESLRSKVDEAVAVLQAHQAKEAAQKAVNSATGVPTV
PHOSPHO1 inh: inhibitors of human PHOSPHO1 phosphatase | Q8TCT1 | recombinant PHOSPHO1, absorbance phosphatase assay | inhibition, % at 13.3 µM | 290,000 compounds, 1.1% hits | AID 1565; in the data active = inhibition above about 60%
PABP polyA inh: PABP-poly(A) binding inhibition | P11940 | PABP-poly(A) RNA binding, fluorescence polarization | calls only at 35 µM | 290,000 compounds, 1% hits;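 also: calls also rest on retests at 20 µM and on dose response follow-up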
HMGR II inh: inhibitors of class II HMG-CoA reductase from Enterococcus faecalis; purified E. faecalis HMGR, NADPH absorbance 340 nm kinetic; inhibition, % at 10 µM; 190,000 compounds, 0.41% hits;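 active = inhibition above a set limit, the median over all tested compounds plus 3 SD, cut at about 9.5% in these data; inconclusive = no clear call, values can overlap the other calls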;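 also: enzyme runs in reverse so mevalonate oxidation gives rising NADPH absorbance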
Large screens that a line does not name were inactive. Rows were chosen to be rich in hits. Some 2.4% of all compounds tested hit in one or more screens of this group. Unless noted, no rule for the calls is given here.

NC(=O)C1CCN(C(=O)CN2CCCc3ccccc32)CC1	eIF4H inh 78.2, PABP polyA inh active
Cc1ccc(C2=NC(C)(C)N=C2SCC(=O)Nc2ccc(Cl)cc2)cc1	none
CC1(C)Oc2ccc3ccc(=O)oc3c2C(N2CCCCC2)C1O (stereo not given)	eIF4H inh 42.2
Cc1cc(Sc2nc(N)ncc2[N+](=O)[O-])ncn1	none
CC1CN(CC(=O)N2CCc3[nH]c4ccccc4c3C2)CC(C)O1 (stereo not given)	none
CCOC(=O)CNc1nnc(SCC(=O)OCC)[nH]c1=O	MLLE-PAM2 inh 46
Cc1cc(-c2ccc(S(=O)(=O)N(C)Cc3ccccc3)cc2)on1	none (no result: HMGR II inh)
CC1(C(=O)NNC(=O)c2ccc(=O)oc2)CC1Br (stereo not given)	PABP polyA inh active (no result: HMGR II inh)
CCCC(=O)Nc1ccc(Cl)c(NC(=S)NC(=O)c2ccco2)c1	none
Cc1cccc(N2CCN(C(=O)CCC(=O)N3CCOc4ccc(Cl)cc43)CC2C)c1 (stereo not given)	none (no result: HMGR II inh)
CC1(OC(=O)C2CCCC2)C(=O)C=C2C=C(c3ccsc3)N(CCN3CCOCC3)C=C2C1=O (stereo not given)	PABP polyA inh active (no result: MLLE-PAM2 inh, HMGR II inh)
CCOC(=O)c1sc(NC(=O)CCC(=O)O)nc1C	none
COc1ccc(NC(=O)CN(c2ccc(F)cc2)S(=O)(=O)c2ccccc2)c(OC)c1	none (no result: HMGR II inh)
Cn1c(Cc2cccs2)nnc1SCC(=O)Nc1ccc(C(N)=O)cc1	none (no result: eIF4H inh, PHOSPHO1 inh, PABP polyA inh, HMGR II inh)
CC[n+]1c(/C=C(\C)Nc2ccccc2)sc2ccccc21	none
O=[N+]([O-])c1ccc(CSc2nc3ccccc3[nH]2)cc1	PABP polyA inh active
CCCCNC(=S)N(C)/N=C/c1ccc(OCc2ccc(C(=O)OC)cc2)c(OC)c1	PABP polyA inh active
CC(=O)c1ccccc1C(=O)N1CCC(n2nccc2NC(=O)C2CC2)CC1	PHOSPHO1 inh 66 (no result: HMGR II inh)
Cc1ccccc1-n1nc2c(c1NC(=O)CC(C)C)CS(=O)C2 (stereo not given)	none (no result: eIF4H inh, PABP polyA inh, HMGR II inh)
CC(C)CN(C(=O)C1=COCCO1)c1c(N)n(Cc2ccccc2)c(=O)[nH]c1=O	none (no result: eIF4H inh, PHOSPHO1 inh, PABP polyA inh, HMGR II inh)
O=C(O)Cn1nncc1-c1ccc(C(F)(F)F)cc1	none (no result: eIF4H inh, PHOSPHO1 inh, PABP polyA inh, HMGR II inh)
CNC(=S)Nc1ccc(N2CCN(c3ccc(C(F)(F)F)cn3)CC2)nc1	none (no result: HMGR II inh)
O=C(NCc1cccs1)c1csc(COCCO)n1	none (no result: eIF4H inh, PHOSPHO1 inh, PABP polyA inh, HMGR II inh)
COc1cccc(NC(=O)CSc2nc(O)c(C)c(=O)n2-c2ccc(C)cc2)c1	none (no result: HMGR II inh)
COc1ccc(CN2CCC(CO)(Cc3cccc(C(F)(F)F)c3)CC2)cc1Cn1cccn1	none
CCOC(=O)C1=C(CSc2nc3c(cc2C#N)CN(C)CC3)OC(N)=C(C#N)C1c1ccc(Cl)cc1 (stereo not given)	eIF4H inh inconclusive, PHOSPHO1 inh 67, PABP polyA inh inconclusive
c1ccc2c(c1)nnn2Cc1nnc2sc(-c3ccncc3)nn12	PHOSPHO1 inh 79.1
Cc1ccc2nc3sc(C(=O)NCc4ccco4)c(N)c3cc2c1	none
Cc1ccc(NC(=O)CSC2=NCCN2)cc1	MLLE-PAM2 inh 39
Cc1ccc(NC2c3ncccc3C(=O)N2c2ccccc2C)cc1C (stereo not given)	PHOSPHO1 inh 85.5
Cc1ccc(-n2c(C)cc(/C([O-])=C(/C(=S)Nc3ccc(F)c(Cl)c3)[n+]3ccccc3)c2C)cc1	PHOSPHO1 inh 84
COc1ccccc1C(NC(C)=O)c1cc(Cl)c2cccnc2c1O (stereo not given)	none (no result: HMGR II inh)
CCOC(=O)c1ccc(NC(=O)CC2Sc3ncnn3C2=O)cc1 (stereo not given)	MLLE-PAM2 inh 41.6
O=C(CSc1ncn(-c2ccccc2)n1)c1cccs1	MLLE-PAM2 inh 38
Cc1ccc(-n2nc3c(c2NC(=O)c2ccc4c(c2)OCO4)CS(=O)C3)c(C)c1 (stereo not given)	none (no result: eIF4H inh, PHOSPHO1 inh, PABP polyA inh, HMGR II inh)
c1csc(-c2nn3c(Cn4cnc5ccccc54)nnc3s2)c1	PHOSPHO1 inh 83.0
CC(=O)Nc1ccc2[nH]c3ccccc3c2c1	eIF4H inh 99, PABP polyA inh active
Cn1cccc1Cc1nnc(SCC(=O)Nc2ccc(F)cc2)n1CCc1ccccc1	none
C=CCn1c(=O)/c(=C/c2ccc(Cl)cc2)s/c1=C(\C#N)c1nnc2n1CCCCC2	none (no result: eIF4H inh, PHOSPHO1 inh, PABP polyA inh, HMGR II inh)
CC1(C)Oc2ccc3ccc(=O)oc3c2[C@H](O)[C@H]1O	none (no result: eIF4H inh, PHOSPHO1 inh, PABP polyA inh, HMGR II inh)
Cc1nc(-c2ccccc2)[nH]c(=O)c1Oc1ccc(Cl)cc1Cl	none (no result: HMGR II inh)
Cc1ccc2c(c1)c1c3n2CCN=C3CCC1	eIF4H inh 59, PABP polyA inh active
Cc1ncc([N+](=O)[O-])n1CC(=O)N/N=C/c1ccccc1F	PHOSPHO1 inh 68
COc1ccc(C2C(C#N)=C(N)Oc3cc(C)n(Cc4ccco4)c(=O)c32)cc1 (stereo not given)	none
CCOC(=O)C1=C(CSc2nc(C)cc(C)c2C#N)OC(N)=C(C#N)C1c1ccccc1 (stereo not given)	PHOSPHO1 inh 91
Cc1ccccc1CN(C)C(=O)c1ccc2ccccc2n1	none (no result: HMGR II inh)
CNC(=S)NN=C(C)CCCC(C)=NNC(=S)NC	none (no result: eIF4H inh, PHOSPHO1 inh, PABP polyA inh, HMGR II inh)
COc1ccc(CC(=O)OC(C)C(=O)Nc2c(C)n(C)n(-c3ccccc3)c2=O)cc1OC (stereo not given)	none (no result: eIF4H inh, PHOSPHO1 inh, PABP polyA inh, HMGR II inh)
Cc1cc(C)n2c(=S)[nH]nc2n1	PHOSPHO1 inh 96
COc1ccc(OC)c(N/C(C)=C/C(=O)c2ccccc2)c1	none
O=C(Nc1ccc(S(=O)(=O)Nc2nccs2)cc1)c1nn(-c2ccccc2)ccc1=O	eIF4H inh 77 (no result: HMGR II inh)
Cc1ccsc1C1C=C(c2cccc(Br)c2)Nc2ncnn21 (stereo not given)	PHOSPHO1 inh 62
CCc1ccc(OS(=O)(=O)c2cn(C)c(=O)n(C)c2=O)cc1	MLLE-PAM2 inh 41
CC(=O)N1CCN(C(=O)c2ccc(OC3CCN(Cc4ccccn4)CC3)cc2)CC1	none (no result: HMGR II inh)
COc1ccc2c(c1)CC/C(=C\Nc1ccc3c(c1)OCO3)C2=O	eIF4H inh 66, PABP polyA inh active
CN1CCN(C(=S)NC(=O)c2ccc(S(=O)(=O)N3CCOCC3)cc2)CC1	MLLE-PAM2 inh 40
CCc1ccc2[nH]c(=O)c(CN(Cc3ccccc3)Cc3nnnn3Cc3ccco3)cc2c1	none
COc1ccc(NC(=O)CSc2nnc(NC(=O)C3CCC3)s2)c(OC)c1	none (no result: HMGR II inh)
COc1ccc([C@@H]2C[C@H]3CN(Cc4ccccc4OC)C(=O)[C@]34CCCN24)cc1C	eIF4H inh 52, PABP polyA inh active
CC(=O)N1N=C(c2cccc(Cl)c2)OC1c1ccc(C(C)C)cc1 (stereo not given)	none
Cc1cccc(OCCn2c(=S)[nH]c3ccccc32)c1	HMGR II inh 11
Cc1ccccc1NC(=O)COC(=O)CC1CCCC1	none (no result: eIF4H inh, PHOSPHO1 inh, PABP polyA inh, HMGR II inh)
Nc1c(-c2ccc(Cl)cc2)cnc2c(-c3ccc(F)cc3)cnn12	none (no result: PHOSPHO1 inh, HMGR II inh)
CCCc1c(C)[nH]c2ccc(C(=O)O)cc2c1=S	eIF4H inh 56, PABP polyA inh active (no result: HMGR II inh)
O=C(Cn1c(SCc2ccccc2)nc2ccccc21)N1CCOCC1	PHOSPHO1 inh 62
CCCCCCC(=O)N(O)C1CC(=O)N(c2ccc(C)cc2)C1=O (stereo not given)	MLLE-PAM2 inh 44
FC(F)(F)c1ccccc1NC(=S)Nc1cccc2cnccc12	eIF4H inh 94, PABP polyA inh active
COc1cccc(C(=O)c2c[nH]c(C(=O)NCCCN3CCOCC3)c2)c1	none
CC(Oc1ccccc1Cl)C(=O)Nc1ccc(S(=O)(=O)N2CCN(C)CC2)cc1 (stereo not given)	MLLE-PAM2 inh 40 (no result: eIF4H inh, PHOSPHO1 inh, PABP polyA inh, HMGR II inh)
CCC(CO)Oc1cc(NC(=O)c2ccccc2[N+](=O)[O-])c2ncn(C(C)C)c2c1 (stereo not given)	none (no result: eIF4H inh, PHOSPHO1 inh, PABP polyA inh, HMGR II inh)
CC(C)(CCC(=S)N1CCOCC1)C1CCCCC1	MLLE-PAM2 inh 42 (no result: HMGR II inh)

Compound activity deposited in PubChem by several laboratories.
